F-actin modifier: modifiers of cytoskeleton assembly; HUVEC TNFa F-actin phalloidin imaging, high content; inhibition, % at 2 µM; actives 0.18% (n = 91,000);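 active = inhibition above the batch mean plus 3 SD and confirmed as a hit by visual image inspection, cut at about 30% in these data, passing the limit was not always enough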
HUVEC tox TNFa: HUVEC cytotoxicity counter-screen, TNF alpha stimulated. HUVEC TNFalpha-stimulated, Hoechst cell count, imaging. actives 0.17% (n = 93,000). cell count reduction, % at 2 µM;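 active = cell count reduction exceeding the screen mean by over 5 SD, scaled to untreated wells per plate, cut at about 78% in these data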;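 note: cells counted after 24 h of TNF alpha exposure following the 1 h pretreatment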
E-sel TNF inh: blocks E-selectin expression induced by TNF alpha | HUVEC TNFa-induced E-selectin immunofluorescence, high content | inhibition, % at 2 µM | actives 0.71% (n = 120,000);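 active = inhibition above the batch mean plus 3 SD, and confirmed as a hit on visual image review, cut at about 43% in these data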;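 note: 0% = TNF-stimulated DMSO wells and 100% = unstimulated control wells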
VCAM1 TNFa inh: reduces TNF alpha induced VCAM1 expression in HUVEC; HUVEC TNFa-induced VCAM-1 immunofluorescence, high-content imaging; inhibition, % at 2 µM; AID 802; actives 0.48% (n = 95,000);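 active = inhibition above the batch mean plus 3 SD, with images confirmed as a hit by eye, cut at about 37% in these data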;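 note: 0% = TNF-stimulated DMSO wells and 100% = unstimulated control wells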
An asterisk follows results filed as active; . = no result given. Most compounds without a hit are left out; they make up all but 1% or so of the library.

SMILES | F-actin modifier | HUVEC tox TNFa | E-sel TNF inh | VCAM1 TNFa inh
O=C(/C=C/c1ccc([N+](=O)[O-])cc1)N(c1ccccn1)C1CCCCC1 | . | . | -16.2 | .
O=C(CSc1ccccn1)N/N=C/c1ccccc1[N+](=O)[O-] | . | . | 62.3* | .
CCOC(=O)c1cc(-c2ccc(C)cc2)n(CCC(=O)N2CCN(c3ccccn3)CC2)c1C | . | . | -1.5 | .
Cc1ccc(/C=c2\sc3n(c2=O)CN(c2cccc(Br)c2)CN=3)o1 | -8.5 | -15.2 | 61.7* | -6.0
O=C1c2cnc3nc(SCc4cccc(Cl)c4)nn3c2CC2c3ccccc3CCN12 (stereo not drawn) | -1.4 | -9.8 | -3.5 | -8.8
CCCCCn1c(CN2CCN(Cc3ccccc3)CC2)nc2c1c(=O)n(C)c(=O)n2C | -5.8 | -19.8 | 99.8* | 11.6
CCOC(=O)N1CCC(NC(=O)CN2C(=O)CSc3nc(C)cc(C)c32)CC1 | -1.1 | -14.0 | 83.5* | -4.2
CS(=O)(=O)c1ccc(Cl)c(NC(=O)c2ccc3ccccc3c2)c1 | . | . | 63.5* | .
O=C(Cn1c(=O)sc2ccccc21)Nc1ccccc1C(=O)O | -8.2 | -38.1 | . | -70.8
O=C(OCn1ncc(Br)c(Br)c1=O)c1c(F)cccc1F | 26.2 | 17.4 | 23.1 | 73.8*
Cc1cc(N2CCC(C)CC2)nc2cccc(O)c12 | 2.1 | -1.8 | 8.8 | -19.2
CCc1c(C)nc2ncnn2c1N1CCCC(C(=O)Nc2ccc(NC(C)=O)cc2)C1 (stereo not drawn) | 5.8 | -5.2 | -6.8 | -8.4
O=C(CN(CC1CCCO1)C(=O)CCC(=O)Nc1nccs1)NCc1ccc2c(c1)OCO2 (stereo not drawn) | -4.7 | -38.5 | 100.0* | -15.9
Cc1ccc(-c2cnc3c(Cl)c(C)nn3c2)cc1 | . | . | -16.4 | .
CSc1ncccc1C(=O)OCC(=O)c1cccs1 | . | . | 7.7 | .
CC1CN(C(=O)CN2C(=O)NC3(CCCCCC3)C2=O)CC(C)O1 (stereo not drawn) | 14.2 | -10.3 | 3.8 | 2.4
N/C(CN1CCCC1=O)=N\OC(=O)c1ccccc1Cl | 8.8 | -15.0 | . | -4.8
Cn1c(=O)cc(SCC(=O)NCCCN2CCOCC2)c2ccccc21 | 5.4 | -1.2 | . | 21.7
Cc1cc(NC(=O)CSc2nnc3c4c(C)c(C)sc4ncn23)no1 | -1.9 | -8.4 | 68.6* | -7.8
O=C1CC(c2cc(Br)ccc2F)c2cc3c(cc2N1)CCC3 (stereo not drawn) | -40.1 | . | -5.4 | 82.5*
C=CCc1ccccc1OCC(O)CN(C(C)C)C(C)C (stereo not drawn) | -3.8 | 0.4 | -2.3 | 0.3
CCc1ccc(-c2nc(CS(=O)CC(=O)NCc3cccnc3)c(C)o2)cc1 (stereo not drawn) | . | . | -2.5 | .
C=CCOC(=O)C1=C(C)NC(SCC(=O)Nc2ccccc2)=C(C#N)C1c1ccco1 (stereo not drawn) | 0.8 | -19.9 | -58.3 | 7.8
C=CCOc1c2ccc(C(=O)NCc3ccccc3OC)cc2nn1C | 27.9 | 71.6 | 6.1 | 68.3*
COc1ccccc1N(C)S(=O)(=O)c1ccc(C(=O)NCC(C)C)cc1 | -25.8 | 28.1 | 13.3 | 74.5*
SMILES | F-actin modifier | HUVEC tox TNFa | E-sel TNF inh | VCAM1 TNFa inh
COc1ccc(NC(=O)C(Cl)=C(Cl)Cl)cn1 | . | . | -12.8 | .
COc1ccc(C(=O)OCc2csc(C)n2)c(O)c1 | . | . | 8.9 | .
O=Cc1ccc(OCc2ccccn2)cc1 | 14.8 | -26.1 | 44.5* | -0.8
Cc1ccc(Cl)c(NC(=O)COC(=O)c2ccccc2C(=O)c2ccc(Cl)c([N+](=O)[O-])c2)c1Cl | . | . | 98.2* | .
O=C(Cn1ncc(Cl)c(Cl)c1=O)N1CCc2ccccc21 | . | . | 99.6* | .
Cc1ccc(N2C(=O)C3C4C=CC(CNC(=S)Nc5ccc(F)cc5)(O4)C3C2=O)cc1 (stereo not drawn) | . | . | 68.1* | .
CCCCS(=O)(=O)/C=C\C=C/S(=O)(=O)CCCC | 28.1 | 28.1 | . | 86.3*
N#Cc1nc(-c2ccco2)oc1N1CCOCC1 | 19.4 | -30.8 | . | 40.0*
CCc1ccc(CC2S/C(=C(\C#N)C(C)=O)NC2=O)cc1 (stereo not drawn) | 14.8 | -11.3 | 50.1* | -6.3
Cc1nn(S(=O)(=O)c2ccccc2)c(C)c1Sc1ccc([N+](=O)[O-])cc1 | 45.8* | 14.3 | . | 10.2
CCOCC(=O)Nc1c(C(=O)OCC)oc2ccccc12 | 17.0 | -19.1 | 7.5 | 3.2
N/C(=N\c1nc(CSc2ccc(Cl)cc2)cc(=O)[nH]1)Nc1cccc2ccccc12 | 8.6 | -4.5 | 70.1* | -4.7
Cn1c(=O)n(Cc2ccc(Br)cc2)c2ccccc21 | . | . | -5.2 | .
COC(=O)c1cc(OC)c(OC)cc1NC(=O)c1oc2ccccc2c1C | 32.2* | -28.4 | -6.9 | 2.7
N#Cc1ccc(NC(=S)NCCN2CCOCC2)cc1 | . | . | -36.5 | .
CN(C)c1ccc(NC(=S)NC(=O)/C=C/c2ccc(Cl)cc2)cc1 | -13.2 | -8.1 | 87.3* | -2.4
CCn1ncc(/C=N/NS(=O)(=O)c2ccc(Cl)cc2)c1C | 6.5 | -4.9 | -23.5 | 15.6
O=C(O)C1CCC(N2C(=O)C3CCCCC3C2=O)CC1 (stereo not drawn) | -48.8 | 57.3 | -11.7 | 78.0*
O=C(CC1N=C(Cc2ccccc2)NNC1=O)N/N=C/c1ccc([N+](=O)[O-])cc1 (stereo not drawn) | . | . | -30.5 | .
O=C(O)Cc1ccc(NC(=O)C2CC=CCC2C(=O)O)cc1 (stereo not drawn) | -15.2 | 56.8 | 10.2 | 54.7*
CCC(=O)N1CCc2cc(S(=O)(=O)Nc3ccc4c(c3)OCCO4)ccc21 | -14.5 | 0.4 | -8.5 | -1.9
Cc1ccc(CNC(=O)CCc2nc3ccccc3c(=O)[nH]2)cc1 | . | . | 62.0* | .
COc1ccc(C2=Nn3c(nnc3-c3ccc(OC)cc3)SC2)cc1 | 8.2 | 33.9 | 3.9 | 39.6*
COc1ccc(/C=N/N(C)c2cc(=O)n(C)c(=O)[nH]2)cc1OC | . | . | 12.0 | .
O=[N+]([O-])c1ccc(O)c(/C=N/Nc2nn[nH]n2)c1 | . | . | -25.6 | .
SMILES | F-actin modifier | HUVEC tox TNFa | E-sel TNF inh | VCAM1 TNFa inh
CS(=O)(=O)N1CCC(C(=O)NCc2ccccc2)CC1 | . | . | -3.5 | .
COc1ccc(NC(=O)/C(C#N)=C\C=C\c2ccco2)cc1 | . | . | 30.8 | .
Cc1noc(C)c1COC(=O)c1cccc(N(C)C)c1 | . | . | -10.2 | .
O=C(CN1CCOCC1)Nc1ccc(OCc2ccccc2)cc1 | -18.7 | 6.8 | 37.7 | -0.7
O=C(Nc1ccccc1)N1CCn2c1nc1ccccc12 | -2.2 | 10.0 | -13.0 | 15.9
Cc1oc2cc3c(C(=O)N4CCCCC4)c(C)oc3cc2c1C(=O)N1CCCCC1 | -22.1 | 79.6* | -27.1 | 89.1*
Cc1nnc(SCC(=O)N2CC(=O)Nc3ccccc32)n1C | 1.9 | -6.3 | 64.0* | -5.9
Cc1ccc(-n2c(SCC(=O)Nc3nccs3)nc3c(c2=O)SCC3)cc1 | . | . | 96.8* | .
CC(C)(CNc1ccc([N+](=O)[O-])cc1Cl)CNS(C)(=O)=O | 8.6 | 3.8 | 15.1 | 39.4
Cc1ccc(C2CC(=O)N(c3ccc(F)cc3)C3=C2C(=O)CCC3)cc1 (stereo not drawn) | 22.6 | 13.0 | 100.0* | 3.8
CC(Sc1nncs1)C(=O)Nc1ccc2c(c1)OCO2 (stereo not drawn) | . | . | -9.4 | .
CC(/C=N/NC(=O)c1n[nH]c2c1CCC2)=C\c1ccccc1 | -10.3 | 69.6 | 36.0 | 66.8*
O=C(CN(C1CCCCC1)S(=O)(=O)c1ccc(F)cc1)NCc1ccncc1 | 0.3 | 6.2 | -41.9 | -6.0
Cc1ccc(/C=N/n2c(=O)c(C(C)(C)C)nn3cnnc23)cc1 | . | . | 79.8* | .
Cc1c(Br)c([N+](=O)[O-])nn1CCCC(=O)Nc1sc2c(c1C#N)CCC2 | . | . | 24.5 | .
